# CYP2C9 activ – activators of human CYP2C9. recombinant CYP2C9, luciferin-H conversion, luminescence; hits give high values; factor 1 = untreated enzyme, 0 = blocked. P11712. activation factor at 5 µM. 1.4% of 96,000 active;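 active = activation factor of 2 or more for CYP2C9 at a 5 µM dose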;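 also: 0 = sulfaphenazole-blocked wells and 1 = vehicle-only wells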
# Target sequence (P11712 whole entry, looked up): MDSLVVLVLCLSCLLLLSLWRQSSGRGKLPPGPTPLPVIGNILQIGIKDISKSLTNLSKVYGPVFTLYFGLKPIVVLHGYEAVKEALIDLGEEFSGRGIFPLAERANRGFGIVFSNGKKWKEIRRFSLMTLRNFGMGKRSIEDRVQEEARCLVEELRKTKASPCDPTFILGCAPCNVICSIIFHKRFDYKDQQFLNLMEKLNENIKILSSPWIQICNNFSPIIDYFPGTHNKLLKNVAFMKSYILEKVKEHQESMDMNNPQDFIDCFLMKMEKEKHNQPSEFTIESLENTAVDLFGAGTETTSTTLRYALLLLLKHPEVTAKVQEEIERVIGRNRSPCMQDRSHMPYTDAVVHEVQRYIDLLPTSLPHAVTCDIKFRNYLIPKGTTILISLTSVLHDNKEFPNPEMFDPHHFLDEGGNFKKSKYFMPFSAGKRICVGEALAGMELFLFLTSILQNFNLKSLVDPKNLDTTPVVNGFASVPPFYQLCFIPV
# CYP2C19 inhib – human CYP2C19 inhibition | inhibition, % at 5 µM | AID 778 | 21% of 96,000 active | CYP2C19 Supersomes, luciferin-H EGE luminescence, 30 min;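 active = CYP2C19 inhibition above a set limit at 5 µM in the primary screen, cut at about 50% in these data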;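 also: plate controls were negative control wells for no effect and 2.5 mM tranylcypromine positive control for full effect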
# PostGolgi yeast – growth inhibition of a yeast mutant, post-Golgi transport screen | post-Golgi transport phenotypic cell assay | AID 739 | inhibition, % at 10 µM | 0.9% of 98,000 active;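 also: yeast cells grown in 1536-well plates; yeast grown about 18 h at 30C before absorbance read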
# CYP2C19 activ – activators of human cytochrome P450 2C19; P33261; recombinant CYP2C19, luciferin-H EGE luminescence; hits give high values; 0 = fully inhibited enzyme, 1 = untreated enzyme; activation factor at 5 µM; 96,000 tested, under 10 active;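 active = activation factor of at least 2 at 5 µM in the primary screen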;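 also: 0 = wells with 2.5 mM tranylcypromine and 1 = vehicle-only wells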
# PostGolgi ctrl – growth of the yeast control strain, post-Golgi counter-screen. inhibition, % at 10 µM. AID 738. efflux-deficient yeast background strain, growth absorbance A615, 16 h. 5% of 98,000 active
# CYP2C9 inhib – inhibitors of human CYP2C9 | P11712 | CYP2C9 Supersomes, luciferin-H conversion, luminescence | inhibition, % at 5 µM | 20% of 96,000 active | AID 777;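 active = blocking of liver enzyme CYP2C9 beyond about 50% at 5 µM, limit read from the data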
# An asterisk follows results filed as active; · = no result shown. Only some compounds are listed: those with a hit (about 32% of all), similar ones and a draw of the others. Rule as the data show it, unless noted: active = inhibition above about 30%; inactive = the rest.
SMILES,CYP2C9 activ,CYP2C19 inhib,PostGolgi yeast,CYP2C19 activ,PostGolgi ctrl,CYP2C9 inhib
COc1ccc(N(CC(=O)Nc2ccc3c(c2)OCO3)S(C)(=O)=O)c(OC)c1,0.3,16.5,-10.4,0.8,-8.3,69.4*
CCOC(=O)c1ccc(NS(=O)(=O)c2cc(C)ccc2OC)cc1,0.4,-5.4,-10.2,1.1,12.6,57.9*
COc1ccc(-c2nnc(SCC(=O)NC(=O)NCc3ccccc3)o2)cc1,1.9,42.1,-3.5,0.6,12.8,-94.6
CCN1CNC(=S)N(c2cc(C)ccc2C)C1,1.1,-3.1,8.8,1,-1.4,-6.6
Cn1nnnc1SCc1ccc(F)cc1,1.1,55.8*,1.1,0.4,8.9,-5.1
NC(=O)c1ncc(C(F)(F)F)cc1Oc1cccc(F)c1,1,16.1,10.2,0.8,3.9,3.2
COc1cc2[nH]c(=O)n(CCCCCC(=O)N3CC=C(c4ccccc4)CC3)c(=O)c2cc1OC,0.4,82.8*,-0.5,0.2,8.2,60.6*
Cc1csc(NC(=O)CCSCCc2ccccn2)n1,0.6,61.0*,-8.0,0.4,1.0,41.3
Cn1c(=O)c2c(nc(-n3ccnc3)n2Cc2ccc(Cl)cc2Cl)n(C)c1=O,0.2,60.3*,-1.4,0.4,6.3,80.2*
Clc1cccc(-c2nn3c(-c4cccc(Cl)c4)nnc3s2)c1,0.9,43.4,·,0.6,·,12.2
CN1C(=O)/C(=C/c2cc(N=Nc3ccccc3)ccc2O)SC1=S,0.7,14.1,3.9,0.9,25.2,29.2
CCN1C(=O)c2cccc3c(S(=O)(=O)NCc4cccnc4)ccc1c23,0.8,2.5,0.8,1,8.9,19.9
COc1cccc(/C=N/n2c(SC)nnc2-c2ccccc2)c1O,0.5,26.4,-7.7,0.7,29.4,53.5*
COc1ccc2c(CC(=O)NCc3ccc4c(c3)OCO4)coc2c1,0.1,96.5*,-6.0,0,3.3,89.3*
Cc1ccc(S(=O)(=O)Cn2nnnc2C(C(C)C)N2CCSCC2)cc1 (stereo not given),0.3,23.9,4.9,0.8,1.6,68.6*
CCc1nc2oc3cc(OC)ccc3c(=O)c2c(=O)n1-c1ccccc1,1.2,-16.3,-1.8,1.2,0.5,-23.7
Cc1c(NC(=O)CN2CCN(C(=O)c3ccco3)CC2)c(=O)n(-c2ccccc2)n1C,1.1,-9.3,2.7,1.1,1.3,-5.2
CCOC(=O)c1oc2ccc(S(=O)(=O)n3nc(-c4ccccc4)cc3N)cc2c1C,0,31.0,3.3,0.7,3.4,97.7*
COc1ccc(S(=O)(=O)N(CC(=O)NCC2CCCO2)c2ccccc2)cc1OC (stereo not given),0.7,32.9,-1.6,0.7,5.0,29.2
COc1cc2[nH]c(=O)n(CCC(=O)N3CCc4ccccc4C3)c(=O)c2cc1OC,0.9,13.6,-4.3,0.9,8.2,13.5
CCc1cc(-c2n[nH]c(=S)n2-c2ccccc2C)cs1,0.5,43.0,-8.3,0.6,-1.5,52.1*
CC(C)C[C@H](NC(=O)OC(C)(C)C)C(=O)N1CCC(C(=O)N[C@@H](Cc2ccccc2)C(=O)O)CC1,·,·,0.9,·,0.5,·
CCC(=O)Nc1nnc(SCC(=O)Nc2ccc(F)cc2)s1,1,42.2,-24.2,0.6,28.1,3.3
c1cc(-c2nnc(-c3ccncc3)o2)ccn1,0.9,66.4*,14.8,0.3,-0.3,11.8
CC(=O)C1=C(C)NC(SCC(N)=O)=C(C#N)C1c1sccc1C (stereo not given),0.8,16.9,-4.8,0.8,9.3,19.0
SMILES,CYP2C9 activ,CYP2C19 inhib,PostGolgi yeast,CYP2C19 activ,PostGolgi ctrl,CYP2C9 inhib
CC1C(=O)C(C)C(c2cccs2)NC1c1cccs1 (stereo not given),0.8,92.5*,-7.5,0.1,4.4,15.3
COc1ccc2c(c1OC)C(=O)N1N=C(c3ccccc3)CC21 (stereo not given),1.2,19.4,0.0,0.8,-4.4,-21.9
O=C(NC1CCCCC1)c1ccc(CS(=O)(=O)Cc2ccccc2F)o1,·,·,3.9,·,6.3,·
O=CNCC(=O)NCCc1ccc(Cl)cc1,0.9,1.8,-3.3,1,24.4,8.3
COc1ccc(CC(=O)Nc2ccc(S(=O)(=O)Nc3nc(C)cc(C)n3)cc2)cc1,0.9,-26.1,1.1,1.3,1.5,6.9
COc1ccc(-n2c(=O)c3ccccc3n(CC(=O)NC3CCCC3)c2=O)cc1,0.8,8.2,-2.1,0.9,37.0*,15.6
c1ccc(-n2ncc3c(N4CCCCC4)ncnc32)cc1,0.2,83.4*,-13.6,0.2,6.2,81.5*
COc1ccc(CC(=O)Nc2nc(C)cs2)cc1OC,0.7,59.8*,3.3,0.4,-3.3,29.8
CN(Cc1ccccc1)C(=O)CC(c1ccccc1)c1cc(Cl)ccc1O (stereo not given),0.2,31.9,-5.8,0.7,3.6,75.9*
CCC(=O)Nc1nnc(Sc2ccc(N(C)C)cc2)s1,1.4,96.5*,0.6,0,14.6,-37.8
CC1CC(C)CN(CCCNC(=O)Cc2c(C(=O)O)n(C)c3ccccc23)C1 (stereo not given),0.9,-1.3,5.5,1,-2.0,5.2
Cn1c(=O)[nH]c(=O)c2c1nc(Sc1nc3ccccc3s1)n2Cc1ccccc1,0.8,19.3,3.0,0.8,41.1*,22.1
CCN(CC)S(=O)(=O)c1ccc(S(=O)(=O)Nc2ccc(C(=O)N3CCCC3)cc2)cc1,0,51.4*,-8.8,0.5,6.4,99.1*
CCOc1cc(-c2nc(-c3ccc(OC)cc3)no2)cc(OCC)c1OCC,0.8,4.7,-3.8,1,0.8,23.1
CCOc1cccc(OCCCNCCCOC)c1,1,-7.7,1.4,1.1,9.2,-2.4
Cc1ccc2nc(-c3ccccn3)cc(C(=O)N3CCN(c4ncccn4)CC3)c2c1,0.5,19.8,-3.0,0.8,5.9,53.6*
CCOC(=O)c1[nH]c2ccc(OC)cc2c1NC(=O)c1ccc2c(c1)OCO2,0.7,61.6*,8.7,0.4,8.4,34.6
Cc1ccc(/C=c2\sc3nc(-c4ccco4)nn3c2=O)o1,1.2,22.1,1.0,0.8,6.2,-16.3
COc1ccccc1C(=O)NC(CCSC)C(=O)NCC(c1ccco1)N(C)C (stereo not given),0.3,68.6*,2.2,0.3,8.0,66.8*
CC(=O)Nc1ccc(S(=O)(=O)N(CCO)Cc2ccccc2)cc1,0.3,56.5*,-0.2,0.4,0.5,71.0*
Cc1ccc(S(=O)(=O)Nc2ccc(-c3nc4cc(NS(=O)(=O)c5ccc(C)cc5)ccc4o3)cc2)cc1,0,80.9*,2.3,0.2,8.9,96.7*
Cc1cc(NC(=O)C2(c3ccccc3)CCCC2)no1,0.7,42.0,6.3,0.6,-10.5,29.0
CN1C(=O)C2(Nc3ccccc3-c3nc4ccccc4n32)c2ccccc21 (stereo not given),0.4,71.4*,2.2,0.3,7.0,64.4*
CCNC(=S)NNC(=O)Nc1ccccc1,1.1,17.7,-1.1,0.8,2.1,-11.7

# Bioassay records (PubChem BioAssay)
